# According to ChEMBL document CHEMBL1961873, “Compounds: GSK PKIS; Assays: Nanosyn kinase panel” (2012):
# Legend:
# [1] = target: Calcium/calmodulin-dependent protein kinase type II subunit alpha (Homo sapiens) (UniProt Q9UQM7); settings: at 1 µM;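 also: reported value is a mean percent inhibition of CAMK2A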
# [2] = target: Calcium/calmodulin-dependent protein kinase type II subunit delta (Homo sapiens) (UniProt Q13557); settings: at 0.1 µM
# [3] = target: Calcium/calmodulin-dependent protein kinase type II subunit delta (Homo sapiens) (UniProt Q13557); settings: at 1 µM
# [4] = target: T1, Calcium/calmodulin-dependent protein kinase type IV (Homo sapiens) (UniProt Q16566); settings: at 0.1 µM
# T1 sequence (whole entry): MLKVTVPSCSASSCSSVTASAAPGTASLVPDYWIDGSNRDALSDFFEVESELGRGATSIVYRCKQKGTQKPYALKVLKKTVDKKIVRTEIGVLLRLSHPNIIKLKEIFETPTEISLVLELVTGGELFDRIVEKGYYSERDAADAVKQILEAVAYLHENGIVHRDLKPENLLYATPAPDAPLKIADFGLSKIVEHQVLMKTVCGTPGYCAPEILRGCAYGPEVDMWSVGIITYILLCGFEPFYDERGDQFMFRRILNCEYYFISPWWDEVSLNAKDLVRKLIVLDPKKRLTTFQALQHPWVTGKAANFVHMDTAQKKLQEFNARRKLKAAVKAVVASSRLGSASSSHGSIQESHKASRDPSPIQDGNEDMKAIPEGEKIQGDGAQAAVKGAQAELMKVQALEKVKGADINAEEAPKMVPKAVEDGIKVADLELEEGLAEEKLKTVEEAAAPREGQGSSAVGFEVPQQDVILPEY
# [5] = target: T1, Calcium/calmodulin-dependent protein kinase type IV (Homo sapiens); settings: at 1 µM
# [6] = target: T2, Serine/threonine-protein kinase Chk1 (Homo sapiens) (UniProt O14757); settings: at 0.1 µM
# T2 sequence (whole entry): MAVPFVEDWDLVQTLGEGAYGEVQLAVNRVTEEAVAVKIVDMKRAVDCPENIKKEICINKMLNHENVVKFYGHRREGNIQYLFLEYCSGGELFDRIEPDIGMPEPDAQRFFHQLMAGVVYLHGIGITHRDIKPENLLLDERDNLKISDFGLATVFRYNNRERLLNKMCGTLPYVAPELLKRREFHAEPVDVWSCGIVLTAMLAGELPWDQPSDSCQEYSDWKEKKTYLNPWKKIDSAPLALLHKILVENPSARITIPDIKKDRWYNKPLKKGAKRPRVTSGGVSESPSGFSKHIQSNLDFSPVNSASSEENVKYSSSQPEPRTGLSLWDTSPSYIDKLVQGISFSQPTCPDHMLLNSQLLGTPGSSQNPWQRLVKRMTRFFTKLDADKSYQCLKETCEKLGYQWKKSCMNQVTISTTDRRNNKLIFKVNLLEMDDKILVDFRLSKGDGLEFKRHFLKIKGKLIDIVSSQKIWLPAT
# [7] = target: T2, Serine/threonine-protein kinase Chk1 (Homo sapiens); settings: at 1 µM
# [8] = target: Serine/threonine-protein kinase Chk2 (Homo sapiens) (UniProt O96017); settings: at 0.1 µM
# [9] = target: Serine/threonine-protein kinase Chk2 (Homo sapiens) (UniProt O96017); settings: at 1 µM
# [10] = target: Death-associated protein kinase 1 (Homo sapiens) (UniProt P53355); settings: at 0.1 µM
# [11] = target: Death-associated protein kinase 1 (Homo sapiens) (UniProt P53355); settings: at 1 µM
# [12] = target: T3, Serine/threonine-protein kinase DCLK2 (Homo sapiens) (UniProt Q8N568); settings: at 0.1 µM
# T3 sequence (whole entry): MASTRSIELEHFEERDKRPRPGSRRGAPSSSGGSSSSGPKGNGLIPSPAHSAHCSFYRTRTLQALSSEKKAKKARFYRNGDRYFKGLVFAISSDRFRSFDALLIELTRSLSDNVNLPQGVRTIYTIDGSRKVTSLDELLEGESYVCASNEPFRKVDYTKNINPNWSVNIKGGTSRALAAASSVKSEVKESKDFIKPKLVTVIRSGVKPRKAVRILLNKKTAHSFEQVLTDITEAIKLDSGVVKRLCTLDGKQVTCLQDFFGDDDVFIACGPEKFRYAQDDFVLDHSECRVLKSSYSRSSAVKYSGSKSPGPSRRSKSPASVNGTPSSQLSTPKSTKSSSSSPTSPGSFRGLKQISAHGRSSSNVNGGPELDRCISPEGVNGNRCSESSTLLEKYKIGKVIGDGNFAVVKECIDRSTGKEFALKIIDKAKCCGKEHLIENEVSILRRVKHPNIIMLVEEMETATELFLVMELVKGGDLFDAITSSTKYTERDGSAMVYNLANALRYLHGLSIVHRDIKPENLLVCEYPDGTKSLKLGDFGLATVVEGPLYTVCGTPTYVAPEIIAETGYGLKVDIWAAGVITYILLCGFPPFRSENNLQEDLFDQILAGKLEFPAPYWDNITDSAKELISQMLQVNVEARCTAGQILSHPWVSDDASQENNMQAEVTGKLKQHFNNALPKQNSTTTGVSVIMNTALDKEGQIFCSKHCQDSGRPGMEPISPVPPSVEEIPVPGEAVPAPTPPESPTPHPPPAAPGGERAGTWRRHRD
# [13] = target: T3, Serine/threonine-protein kinase DCLK2 (Homo sapiens); settings: at 1 µM
# [14] = target: MAP kinase-activated protein kinase 2 (Homo sapiens) (UniProt P49137); settings: at 0.1 µM
# [15] = target: MAP kinase-activated protein kinase 2 (Homo sapiens) (UniProt P49137); settings: at 1 µM
# [16] = target: MAP kinase-activated protein kinase 3 (Homo sapiens) (UniProt Q16644); settings: at 0.1 µM
# [17] = target: MAP kinase-activated protein kinase 3 (Homo sapiens) (UniProt Q16644); settings: at 1 µM
# [18] = target: Serine/threonine-protein kinase MARK1 (Homo sapiens) (UniProt Q9P0L2); settings: at 0.1 µM
# [19] = target: Serine/threonine-protein kinase MARK1 (Homo sapiens) (UniProt Q9P0L2); settings: at 1 µM
# [20] = target: MAP/microtubule affinity-regulating kinase 3 (Homo sapiens) (UniProt P27448); settings: at 0.1 µM;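 also: mean percent inhibition of MARK3 kinase activity, measured within the GSK PKIS screening panel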
# Sequence of MAP/microtubule affinity-regulating kinase 3 (Homo sapiens) (P27448 whole entry, looked up): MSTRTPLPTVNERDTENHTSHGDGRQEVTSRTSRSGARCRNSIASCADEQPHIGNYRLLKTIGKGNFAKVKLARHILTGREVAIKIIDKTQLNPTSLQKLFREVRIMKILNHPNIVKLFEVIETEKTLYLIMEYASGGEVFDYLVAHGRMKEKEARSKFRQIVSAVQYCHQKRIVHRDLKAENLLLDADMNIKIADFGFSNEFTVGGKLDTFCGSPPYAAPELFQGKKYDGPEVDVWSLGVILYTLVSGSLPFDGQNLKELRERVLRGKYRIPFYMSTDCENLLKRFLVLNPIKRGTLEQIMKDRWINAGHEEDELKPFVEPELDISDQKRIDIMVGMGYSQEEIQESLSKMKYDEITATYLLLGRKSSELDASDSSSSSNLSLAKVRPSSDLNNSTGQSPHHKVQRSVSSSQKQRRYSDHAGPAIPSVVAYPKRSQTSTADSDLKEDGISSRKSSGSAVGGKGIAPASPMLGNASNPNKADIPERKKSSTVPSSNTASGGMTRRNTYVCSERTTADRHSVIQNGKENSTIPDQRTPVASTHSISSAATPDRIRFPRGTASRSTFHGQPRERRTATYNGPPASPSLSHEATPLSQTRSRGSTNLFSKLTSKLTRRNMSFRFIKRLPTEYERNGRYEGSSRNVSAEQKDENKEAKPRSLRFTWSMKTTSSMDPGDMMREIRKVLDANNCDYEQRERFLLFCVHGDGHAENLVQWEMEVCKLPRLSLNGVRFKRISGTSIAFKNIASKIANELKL
# Sequence of MAP kinase-activated protein kinase 2 (Homo sapiens) (P49137 whole entry, looked up): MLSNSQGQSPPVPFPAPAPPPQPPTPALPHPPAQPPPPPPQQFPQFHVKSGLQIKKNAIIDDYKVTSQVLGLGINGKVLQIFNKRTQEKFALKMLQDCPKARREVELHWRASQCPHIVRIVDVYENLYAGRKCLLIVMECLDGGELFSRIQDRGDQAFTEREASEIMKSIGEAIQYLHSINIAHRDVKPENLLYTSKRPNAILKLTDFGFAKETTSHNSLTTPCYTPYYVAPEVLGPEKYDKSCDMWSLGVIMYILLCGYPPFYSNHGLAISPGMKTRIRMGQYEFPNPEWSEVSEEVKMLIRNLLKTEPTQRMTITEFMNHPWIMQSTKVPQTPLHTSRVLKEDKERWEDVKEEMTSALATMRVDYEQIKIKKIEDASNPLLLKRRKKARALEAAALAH
# Sequence of Calcium/calmodulin-dependent protein kinase type II subunit alpha (Homo sapiens) (Q9UQM7 whole entry): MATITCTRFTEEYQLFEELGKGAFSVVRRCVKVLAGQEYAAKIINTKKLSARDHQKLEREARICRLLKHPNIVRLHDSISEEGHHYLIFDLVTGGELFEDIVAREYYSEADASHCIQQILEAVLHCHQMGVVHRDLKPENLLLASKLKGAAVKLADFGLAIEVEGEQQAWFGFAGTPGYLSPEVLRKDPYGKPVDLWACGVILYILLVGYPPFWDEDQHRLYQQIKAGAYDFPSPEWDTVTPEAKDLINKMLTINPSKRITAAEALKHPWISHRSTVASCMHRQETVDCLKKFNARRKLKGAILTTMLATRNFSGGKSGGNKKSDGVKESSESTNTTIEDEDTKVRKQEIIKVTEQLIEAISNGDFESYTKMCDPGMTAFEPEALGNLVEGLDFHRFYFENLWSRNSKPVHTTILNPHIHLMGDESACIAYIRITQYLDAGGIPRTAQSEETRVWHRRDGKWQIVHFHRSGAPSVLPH
# Sequence of Death-associated protein kinase 1 (Homo sapiens) (P53355 whole entry, looked up): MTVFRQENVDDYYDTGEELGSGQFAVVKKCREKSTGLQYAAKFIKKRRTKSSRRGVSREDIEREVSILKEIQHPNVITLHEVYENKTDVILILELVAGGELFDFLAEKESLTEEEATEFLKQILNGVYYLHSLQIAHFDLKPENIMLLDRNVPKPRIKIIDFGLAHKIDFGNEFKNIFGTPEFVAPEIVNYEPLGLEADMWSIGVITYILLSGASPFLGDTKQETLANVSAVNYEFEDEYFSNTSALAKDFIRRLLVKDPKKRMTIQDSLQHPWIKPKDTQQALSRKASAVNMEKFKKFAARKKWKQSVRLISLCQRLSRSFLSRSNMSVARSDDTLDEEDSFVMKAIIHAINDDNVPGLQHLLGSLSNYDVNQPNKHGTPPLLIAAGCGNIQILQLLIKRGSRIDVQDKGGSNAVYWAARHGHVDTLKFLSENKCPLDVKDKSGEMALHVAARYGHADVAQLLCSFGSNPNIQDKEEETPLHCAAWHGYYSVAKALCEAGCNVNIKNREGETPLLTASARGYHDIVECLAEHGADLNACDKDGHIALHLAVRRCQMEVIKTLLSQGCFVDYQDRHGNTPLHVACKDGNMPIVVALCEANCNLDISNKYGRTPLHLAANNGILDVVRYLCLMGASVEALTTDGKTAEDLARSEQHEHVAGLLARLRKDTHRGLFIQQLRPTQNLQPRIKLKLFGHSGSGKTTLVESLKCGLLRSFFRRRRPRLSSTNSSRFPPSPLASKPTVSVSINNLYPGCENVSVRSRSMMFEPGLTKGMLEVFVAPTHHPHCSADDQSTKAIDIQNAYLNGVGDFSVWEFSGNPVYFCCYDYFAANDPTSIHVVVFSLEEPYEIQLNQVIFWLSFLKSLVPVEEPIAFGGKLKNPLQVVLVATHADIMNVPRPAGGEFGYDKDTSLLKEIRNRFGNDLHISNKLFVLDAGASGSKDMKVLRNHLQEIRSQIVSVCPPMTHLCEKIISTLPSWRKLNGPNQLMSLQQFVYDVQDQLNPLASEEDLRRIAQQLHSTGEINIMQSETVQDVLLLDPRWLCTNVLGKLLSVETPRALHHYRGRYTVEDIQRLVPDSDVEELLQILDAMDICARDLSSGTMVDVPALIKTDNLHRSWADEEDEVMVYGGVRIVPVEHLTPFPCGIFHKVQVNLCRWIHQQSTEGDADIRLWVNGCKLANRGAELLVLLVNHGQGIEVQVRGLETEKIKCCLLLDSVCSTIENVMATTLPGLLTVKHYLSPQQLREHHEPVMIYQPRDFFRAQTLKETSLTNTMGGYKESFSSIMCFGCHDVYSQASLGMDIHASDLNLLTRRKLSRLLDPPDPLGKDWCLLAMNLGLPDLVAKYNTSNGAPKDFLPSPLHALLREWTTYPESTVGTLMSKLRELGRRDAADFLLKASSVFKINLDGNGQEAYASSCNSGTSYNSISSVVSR
# Sequence of Calcium/calmodulin-dependent protein kinase type II subunit delta (Homo sapiens) (Q13557 whole entry): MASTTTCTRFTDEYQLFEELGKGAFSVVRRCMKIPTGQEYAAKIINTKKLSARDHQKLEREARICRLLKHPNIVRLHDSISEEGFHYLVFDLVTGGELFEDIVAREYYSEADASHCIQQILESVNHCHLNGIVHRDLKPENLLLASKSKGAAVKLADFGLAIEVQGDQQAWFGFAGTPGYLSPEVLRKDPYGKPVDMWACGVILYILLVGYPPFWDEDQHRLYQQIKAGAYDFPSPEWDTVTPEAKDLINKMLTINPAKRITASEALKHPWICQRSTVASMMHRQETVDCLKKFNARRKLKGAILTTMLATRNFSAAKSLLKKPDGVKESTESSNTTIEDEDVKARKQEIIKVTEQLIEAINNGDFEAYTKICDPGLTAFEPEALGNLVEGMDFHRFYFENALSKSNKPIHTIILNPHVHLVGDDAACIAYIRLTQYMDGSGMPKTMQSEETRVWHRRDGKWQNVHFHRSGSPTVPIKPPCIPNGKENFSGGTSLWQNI
# Sequence of MAP kinase-activated protein kinase 3 (Homo sapiens) (Q16644 whole entry, looked up): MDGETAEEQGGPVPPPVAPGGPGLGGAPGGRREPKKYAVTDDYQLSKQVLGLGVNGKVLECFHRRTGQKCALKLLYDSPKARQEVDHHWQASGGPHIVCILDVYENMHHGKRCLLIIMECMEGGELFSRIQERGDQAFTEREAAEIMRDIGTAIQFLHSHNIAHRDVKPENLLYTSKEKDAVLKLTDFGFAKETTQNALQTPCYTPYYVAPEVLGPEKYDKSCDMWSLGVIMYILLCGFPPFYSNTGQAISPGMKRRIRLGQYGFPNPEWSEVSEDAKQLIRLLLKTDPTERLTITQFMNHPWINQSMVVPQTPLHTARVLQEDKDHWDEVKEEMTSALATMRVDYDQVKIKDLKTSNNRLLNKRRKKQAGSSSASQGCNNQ
# Sequence of Serine/threonine-protein kinase Chk2 (Homo sapiens) (O96017 whole entry): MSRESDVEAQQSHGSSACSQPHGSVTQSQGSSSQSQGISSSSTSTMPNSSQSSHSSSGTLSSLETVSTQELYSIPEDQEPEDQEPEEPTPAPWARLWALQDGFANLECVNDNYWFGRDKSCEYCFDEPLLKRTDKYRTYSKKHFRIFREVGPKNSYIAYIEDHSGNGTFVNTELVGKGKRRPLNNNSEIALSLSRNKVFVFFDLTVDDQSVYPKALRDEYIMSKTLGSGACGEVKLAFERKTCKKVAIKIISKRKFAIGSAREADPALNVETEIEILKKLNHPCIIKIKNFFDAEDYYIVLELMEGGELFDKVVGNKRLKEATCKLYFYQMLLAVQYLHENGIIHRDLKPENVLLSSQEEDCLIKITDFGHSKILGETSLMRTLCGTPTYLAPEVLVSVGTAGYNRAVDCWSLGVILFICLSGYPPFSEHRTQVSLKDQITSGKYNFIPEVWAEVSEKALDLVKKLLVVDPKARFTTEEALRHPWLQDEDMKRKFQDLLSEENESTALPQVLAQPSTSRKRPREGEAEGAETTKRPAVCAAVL
SMILES,inhibition [1],inhibition [2],inhibition [3],inhibition [4],inhibition [5],inhibition [6],inhibition [7],inhibition [8],inhibition [9],inhibition [10],inhibition [11],inhibition [12],inhibition [13],inhibition [14],inhibition [15],inhibition [16],inhibition [17],inhibition [18],inhibition [19],inhibition [20]
CCn1c(-c2nonc2N)nc2c(C#CC(C)(C)O)nc(OC[C@H](N)c3ccccc3)cc21,6.26%,4.52%,8.64%,-0.61%,4.09%,2.81%,9.89%,4.7%,11.3%,2.88%,4.82%,-2.25%,1.52%,0.63%,2.99%,1.45%,2.95%,2.28%,27.3%,4.68%
FC(F)(F)c1cccc(-c2nn3ncccc3c2-c2ccnc(Nc3ccc4c(c3)OCCO4)n2)c1,2.43%,1.59%,3.33%,0.49%,0.92%,1.89%,2.98%,1.74%,3.43%,2.28%,4.46%,0.29%,-0.51%,0.54%,0.88%,12.3%,31.9%,2.64%,3.63%,2.14%
CCn1c(-c2nonc2N)nc2ccccc21,5.38%,4.24%,4.89%,-0.37%,1.93%,6.35%,4.95%,0.53%,1.9%,4.46%,7.32%,-0.38%,-3.76%,0.79%,1.12%,3.15%,1.52%,2.03%,3.52%,3.42%
O=C(Nc1n[nH]c2cc(-c3ccc(F)cc3)ccc12)C1CC1,5.83%,2.59%,3.77%,-0.12%,1.07%,8.27%,10.8%,6.26%,6.67%,9.31%,9.97%,1.56%,0.81%,4.23%,4.01%,9.47%,8.99%,3.81%,5.7%,2.03%
COc1cccc(-n2ncc3c(N/N=C/c4ccc(F)cc4)ncnc32)c1,3.26%,3.08%,3.49%,-2.69%,-2.57%,2.07%,5.65%,2.49%,3.64%,4.6%,5.45%,1.07%,0.2%,1.96%,2.72%,3.14%,3.2%,3.33%,5.14%,4.91%
CCn1c(-c2nonc2N)nc2cnc(Oc3cccc(NC(=O)c4ccc(N(C)C)cc4)c3)cc21,5.87%,1.23%,17.3%,0.01%,1.14%,0.31%,5.78%,1.31%,8.31%,1.42%,0.59%,0.41%,0.72%,1.12%,0.16%,2.53%,2.85%,2.53%,10.8%,2.76%
CC(C)(CO)CNC(=O)c1ccc2c(c1)/C(=N/Nc1ccc(S(N)(=O)=O)cc1)C(=O)N2,4.28%,0.61%,12.2%,0.55%,-0.51%,0.39%,-3.69%,-0.89%,5.93%,-0.17%,0.07%,0.04%,1.76%,-0.45%,-1.03%,2.49%,2.07%,10.3%,52.5%,5.88%
CS(=O)(=O)CCNCc1coc(-c2ccc3ncnc(Nc4ccc(OCc5ccccc5)cc4)c3c2)c1,6.16%,2.95%,3.61%,2.14%,3.11%,1.85%,3.43%,5.28%,28.8%,2.7%,1.73%,-0.36%,0.64%,1.33%,1.98%,2.6%,1.32%,2.05%,1.62%,1.54%
COC(=O)Nc1nc2ccc(S(=O)(=O)c3ccc(NC(=O)Nc4cc(C(F)(F)F)ccc4F)cc3)cc2[nH]1,3.22%,3.61%,3.6%,-0.05%,0.07%,1.24%,3.43%,1.62%,1.94%,3.73%,5.43%,-0.62%,-0.64%,0.59%,1.63%,1.8%,3.35%,2.26%,2.1%,3.97%
CCc1nn2ncccc2c1-c1ccnc(NC2CC2)n1,3.03%,2.51%,4.18%,3.71%,2.48%,2.02%,2.69%,1.64%,3.66%,3.5%,1.38%,-1.54%,2.15%,1.44%,2.07%,1.73%,2.3%,0.89%,2.47%,0.47%
COc1ccc(CNC(=O)c2ccc(-c3cc(-c4nnc(C)o4)ccc3C)cc2)cc1,0.47%,0.75%,-0.53%,-1.83%,-4.17%,6.78%,8.82%,6.34%,7.55%,9.67%,10.2%,1.92%,2.89%,4.31%,5.53%,14.5%,29.3%,1.53%,2.91%,1.55%
CCn1cc(-c2ccnc3[nH]ccc23)c(-c2cccc(NC(=O)Nc3ccc(OCc4ccccc4)cc3)c2)n1,-2.25%,1.86%,-0.28%,0.6%,-0.67%,1.82%,-1.06%,-0.17%,-0.76%,1.61%,1.12%,-1.87%,-0.63%,-0.39%,-0.71%,0.57%,1.13%,0.74%,3.68%,1.29%
c1cc(-c2cnn3nc(N4CCOCC4)ccc23)nc(NC2CC2)n1,6.53%,3.77%,9.6%,1.3%,2.07%,3.63%,1.64%,3.07%,7.4%,3.51%,3.38%,-0.25%,-2.52%,1.29%,1.97%,5.27%,6.31%,3.55%,10.3%,4.76%
COc1ccc2c(-c3ccnc(Nc4cccc(OC(F)(F)F)c4)n3)cnn2n1,3.59%,2.75%,5.82%,-0.96%,-0.82%,3.59%,5.26%,3.11%,5.21%,5.2%,5.37%,0.72%,0.97%,2.32%,2.88%,4.5%,5.2%,2.92%,6.68%,0.91%
CNC(=O)c1cc(-c2ccc(F)cc2)cc(-c2ccc(S(=O)(=O)N3CCCC3)cc2)c1N,1.06%,3.1%,3.89%,-1.57%,1.17%,8.01%,11.8%,6.61%,8.16%,10.6%,9.63%,-1.53%,-0.01%,4.47%,5.35%,7.55%,9.54%,2.14%,3.58%,1.73%
CN1CCC(n2cnc(-c3ccc(F)cc3)c2-c2ccnc(Nc3ccccc3)n2)CC1,1.68%,0.53%,2.35%,0.11%,1.45%,-0.4%,1.3%,1.2%,2.71%,2.63%,2.54%,0.09%,-4.09%,1%,0.41%,34.8%,36.9%,1.99%,4.86%,3.17%
NS(=O)(=O)c1ccc(Nc2ncc(-c3ccccc3)o2)cc1,4.77%,2.92%,7.79%,-0.86%,-0.71%,0.75%,7.56%,1.94%,3.97%,3.79%,4.56%,1.31%,1.65%,1.62%,1.99%,2.89%,2.39%,3.62%,12.9%,4.38%
CCN1CCC(CC(=O)Nc2n[nH]c3nnc(-c4cccc(F)c4F)cc23)CC1,-0.76%,2.44%,0.77%,2.76%,-0.58%,1.72%,-1.03%,1.92%,0.24%,3.62%,3.28%,-0.85%,1.18%,1.15%,0.52%,1.74%,0.62%,1.89%,2.48%,2.14%
CN1CCC(n2cnc(-c3ccc(F)cc3)c2-c2ccnc(N)n2)CC1,2.5%,-0.04%,4.76%,-0.06%,0.61%,0.82%,-1.42%,1.28%,9.16%,2.13%,2.09%,0.59%,1.94%,0.99%,0.33%,17.1%,33.5%,1.8%,6.88%,0.93%
NC(=O)c1sc(-n2cnc3ccc(C(F)(F)F)cc32)cc1OCc1ccccc1Br,3.63%,2.57%,7.23%,1.31%,2.02%,-3.21%,-0.7%,2.54%,3.23%,-0.43%,-0.59%,0.84%,-0.41%,1.86%,0.94%,4.27%,4.34%,2.69%,4.02%,0.94%
COc1cc(/C=N/Nc2ncnc3[nH]ncc23)ccc1O,5.41%,2.57%,11.4%,-0.14%,-0.84%,26.1%,66.1%,4.23%,23.8%,4.22%,4.2%,1.49%,1.35%,2.01%,2.3%,2.87%,4%,7.13%,35.7%,7.13%
